Assay outcomes from PubChem.
Chronic BCR inh: qHTS Assay to Find Inhibitors of Chronic Active B-Cell Receptor Signaling; 340,000 compounds, 0.05% hits; Potency, µM (highest dose often 46.1 µM), for the others: at the top dose activity change, negative = inhibition, most hits filed as inhibitors; ABC-DLBCL IkBa-CBG/CBR reporter, luminescence ratio, 4 h; AID 493014, 2011; active means well fitted inhibition curve with a large enough effect in the signal ratio, with a control signal flat, not every such curve was filed as active; inconclusive means small, poorly fitted or top-dose-only effect, or effect the other way, or a change in a side signal; the % refers to the signal ratio;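 further: potency means the concentration at half of the fitted maximal effect; plate controls were basal doxycycline-induced cells for no effect and cells given 10 µM MG132 for full effect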
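TMD8 human ABC-DLBCL cells with doxycycline-inducible IκBα–green luciferase fusion and unfused red luciferase, in 0.5% FBS medium; compounds up to 46 uM, 4 h at 37C. Green/red luminescence ratio, filter-overlap corrected, fitted to concentration-response curves.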
DT40 TDP1 no CPT: qHTS for Inhibitors of human tyrosyl-DNA phosphodiesterase 1 (TDP1): qHTS in cells in absence of CPT | DT40 Tdp1-/- hTDP1 cells, no CPT, ATP luminescence, 48 h | Potency, µM (series often up to 46.2 µM), for the others: at the top dose activity change, negative = growth inhibition, actives largely listed as inhibitors | 420,000 compounds, 15% hits; further: potency means the concentration at half of the fitted maximal effect; on the % scale 0 is the no-effect control and ±100 the full control effect; nearly all actives have a fitted effect of over 55% in size
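Stably hTDP1-transfected Tdp1-null chicken DT40 cells were treated with library compounds minus camptothecin and grown for at least 48 hr at 37 °C, after which cellular ATP was quantified by luminescence.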
TDP1 cell CPT: qHTS for Inhibitors of human tyrosyl-DNA phosphodiesterase 1 (TDP1): qHTS in cells in presence of CPT. Potency, µM (series often up to 46.2 µM), inactives show at the highest dose activity change, negative = growth inhibition, actives largely listed as inhibitors. 420,000 compounds, 12% hits. chicken DT40 Tdp1-/-;hTDP1 cells + 20 nM CPT, ATP luminescence, 48 h; further: potency means the concentration at half of the fitted maximal effect; on the % scale 0 is the no-effect control and ±100 the full control effect; nearly all actives have a fitted effect of over 55% in size
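Chicken DT40 Tdp1-/- cells stably complemented with human TDP1 were seeded at 400 cells/well in medium containing 20 nM camptothecin, exposed to pin-transferred compounds, and grown at 37 °C for at least 48 hr. Viability was read as ATP luminescence.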
SW480 rerep: A quantitative high throughput screen for small molecules that induce DNA re-replication in SW480 colon adenocarcinoma cells. 340,000 compounds, 1.8% hits. Potency, µM (titrated, usually from 46.1 µM), inactives show top-dose re-replication activation, usual class: activators. AID 624297, 2012. SW480 DNA re-replication, Hoechst DNA content imaging, 48 h; further: potency means the concentration at half of the fitted maximal effect; % of control where 0% means no effect; nearly all actives have a fitted effect of over 55% in size
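Treated cells incubate 48 hr (37 C, 5% CO2), are stained 40 min with Hoechst, and nuclear fluorescence is enumerated; a rise in nuclei with high DNA signal marks re-replication.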
MCF10A rereplic: A quantitative high throughput screen for small molecules that induce DNA re-replication in MCF 10a normal breast cells | 350,000 compounds, 2.9% hits | MCF 10A DNA re-replication, Hoechst nuclear intensity, 48 h | Potency, µM (series often up to 46.1 µM), for inactives: top-dose activity, positive = re-replication, most hits filed as activators | AID 624296, 2012; further: potency means the concentration at half of the fitted maximal effect; % of control where 0% means no effect; nearly all actives have a fitted effect of over 50% in size
IL-1B inflam inh: qHTS for Inhibitors of Inflammasome Signaling: IL-1-beta AlphaLISA Primary Screen; activity change, % at 57.5 µM; AID 743279, 2014; 360,000 compounds, 4.7% hits; THP-1 LPS/ATP IL-1B secretion, AlphaLISA, 16 h; stronger effect = lower value; in the data active means activity change below about -50%; inconclusive means mostly about -30% to -49%; further: on the % scale 0 is the no-effect control and ±100 the full control effect
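THP-1 cells pretreated 1 hr with compounds (up to 57.5 uM final), then stimulated with LPS (250 ng/mL final) plus ATP (1.25 mM final); secreted IL-1B measured by AlphaLISA after 16 hr, decreased signal indicating inhibition.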
The depositor's hits bear a star; ? = inconclusive; . = not tested or not shown. Shown are actives, neighbours in structure and some others; about 19% of the full set was active somewhere. Unless noted, the call rests on the fitted dose curve; in most records, active means well fitted curve in the direction sought with a large enough effect; inconclusive means small, poorly fitted or top-dose-only effect, or another doubt; inactive means no such curve, though single readings can be large; an effect the other way counts as inactive or inconclusive.

SMILES	Chronic BCR inh	DT40 TDP1 no CPT	TDP1 cell CPT	SW480 rerep	MCF10A rereplic	IL-1B inflam inh
CCN(CC)S(=O)(=O)c1cccc(NC(=O)CCNC(=O)NC23CC4CC(CC(C4)C2)C3)c1	?	?	?	?	?	-22
CCc1noc(C)c1C(=O)N(Cc1ccccc1)c1c(N)n(CCOC)c(=O)[nH]c1=O	0%	?	3%	0%	1%	-6
COc1ccccc1C1CCN(c2ccc(CO)cc2[N+](=O)[O-])CC1	18%	16µM*	?	-2%	?	-18
CC(O)CNCCNCc1c(OCc2ccccc2)ccc2ccccc12 (stereo not given)	?	23µM*	16µM*	3%	?	-87*
Cc1ccccc1N=C1SCC(=O)N1Cc1ccccc1	1%	-3%	-2%	-7%	18%	-1
CCOC(=O)C(=CNc1ccc2c(c1)c1ccccc1n2CC)C(=O)OCC	?	8.2µM*	15µM*	?	?	0
O=C(Nc1nc(-c2ccccn2)cs1)c1cc2ccccc2o1	?	7.3µM*	?	?	?	75
CC(C)C(NC(=O)c1ccc(C(C)(C)C)cc1)C(=O)NCC(c1ccccc1)N(C)C (stereo not given)	-26%	21µM*	?	-3%	15%	-18
O=C(CSc1cccc2cccnc12)N/N=C/c1cccc(O)c1	?	16µM*	?	-2%	1%	-23
CCc1cc(C(=O)N(C)CC(=O)Nc2c(Cl)cccc2Cl)sc1C	2%	-18%	-14%	3%	19%	-7
Cc1cc(/C=C2\SC(=Nc3ccccc3)NC2=O)c(C)n1-c1ccc(S(N)(=O)=O)cc1	?	2.6µM*	5.2µM*	7.3µM*	17%	-13
CC(=O)C1=C(c2ccccc2)N(C(C)=O)n2c(nnc2C2CCCCC2)S1	21%	4.6µM*	?	.	.	.
COc1ccc(N2CCN(C(=O)COC(=O)CNC(=O)c3cccc(OC(F)F)c3)CC2)cc1	-7%	-5%	-23%	66%	-4%	8
COc1ccc(CCNC(=O)c2ccc(N(C)S(=O)(=O)c3ccccc3)cc2)cc1	-11%	?	?	-14%	-2%	6
O=C(CN1C(=O)CCSc2ccc(S(=O)(=O)N3CCCC3)cc21)Nc1cccc(F)c1	.	?	13µM*	.	.	.
CCc1ccc(NC(=O)CCCOc2cc(=O)n(C)c3ccccc23)cc1	.	?	?	.	.	7
CCNc1ncc2nc(-c3cccc(C#N)c3)c(=O)n(Cc3cccc(OC)c3)c2n1	.	1%	10%	.	.	.
O=C(O)Cc1ccc(O)cc1	.	-1%	-2%	-20%	-3%	-9
CC(=O)OCC1OC(n2c(Br)nc3c(=O)[nH]c(N)nc32)C(OC(C)=O)C1OC(C)=O (stereo not given)	.	22%	11%	.	.	.
CCC1(C)Cc2ccccc2-c2nc3n(c(=O)c21)CC(C(=O)O)S3 (stereo not given)	-1%	8%	3%	0%	3%	-3
CCC(C)c1ccc(NC(=S)NC2CCN(Cc3ccccc3)CC2)cc1 (stereo not given)	6%	7.3µM*	8.2µM*	?	?	-94*
O=C(Cn1cc(C(F)(F)F)ccc1=O)N/N=C/c1ccc(F)cc1	2%	-27%	23%	10%	3%	-6
CCOC(=O)N1CCN(Cc2nc3cc(NC(=O)c4ccccc4OC)ccc3n2C(C)C)CC1	.	2.3µM*	3.7µM*	.	.	.
COc1ccc(Cl)cc1C(=O)Nc1ccc2nc(Nc3cccc(Cl)c3)cc(C)c2c1	.	12µM*	21µM*	.	.	.
COc1ccc(C=NNC(=O)c2cc(C)oc2C)cc1O	?	16µM*	?	?	?	8
SMILES	Chronic BCR inh	DT40 TDP1 no CPT	TDP1 cell CPT	SW480 rerep	MCF10A rereplic	IL-1B inflam inh
CCOC(=O)C1=C(COc2ccc(C)cc2)NC(=O)NC1c1cc(C)ccc1C (stereo not given)	-2%	12µM*	23µM*	12%	?	19
COc1ccccc1N1CCN(C(=O)c2ccc(N3CCCCS3(=O)=O)cc2)CC1	3%	-14%	?	-2%	-1%	52
CCCCN1C(=O)CCC(C(=O)O)C1c1ccc([N+](=O)[O-])cc1 (stereo not given)	5%	18%	3%	-16%	0%	0
O=C(O)c1ccc(N2C(=O)CC(N3CCN(c4cccc(C(F)(F)F)c4)CC3)C2=O)cc1 (stereo not given)	2%	-9%	-4%	-11%	1%	32
CC1C(=O)Nc2ccc(S(=O)(=O)N3CCCCCC3)cc21 (stereo not given)	2%	-5%	-10%	-25%	2%	10
Cc1coc2c1C(=O)C(=O)c1c-2ccc2c1CCCC2(C)C	9%	1.3µM*	0.82µM*	8%	?	31
NC(=O)c1cccc(-c2cnc(N)c(C(=O)c3cccnc3)n2)c1	.	9.2µM*	2.3µM*	1%	?	-95*
COc1ccc2[nH]cc(CCNc3ccnc(-c4ccccc4C)n3)c2c1	.	?	21µM*	.	.	.
CCN(CC)C(=O)c1ccc2c3c(cccc13)C(=O)N(CCc1ccc(OC)c(OC)c1)C2=O	1%	8.2µM*	8.2µM*	110%	?	-73*
CCN(CC)CCN(Cc1cc2ccc(C)cc2[nH]c1=O)C(=S)Nc1ccccc1C(=O)OC	?	?	?	?	9%	-77*
CSCCC(NC(=O)COc1ccccc1)C(=O)N1CCOCC1 (stereo not given)	?	8%	-11%	-6%	-2%	4
Cc1ccc(S(=O)(=O)N2CCN=C2SCc2ccc(Cl)c(Cl)c2)cc1	4%	-29%	-5%	.	-1%	46
CN(c1ccc(C(=O)NCCSCc2ccc(Cl)cc2)cc1)S(=O)(=O)c1ccccc1	8%	16µM*	16µM*	-1%	?	-10
COc1cc(C(=O)N2CCN(c3cccc(C)c3C)CC2)cc(OC)c1OC	?	0.82µM*	0.82µM*	0.73µM*	10µM*	106
COc1ccccc1-c1cc2c(c3c1ccn3C)C1CCC2C1 (stereo not given)	.	?	?	.	.	-8
CCC(=O)C1=C(c2cccc(OC)c2)N(C(=O)CC)n2c(nnc2C2CCCCC2)S1	12%	12µM*	8.2µM*	.	.	.
Cc1snc(S(=O)(=O)/C(C#N)=N/Nc2cccc(C(F)(F)F)c2)c1C#N	?	?	16µM*	-5%	?	-3
